KKLEB cytotox: cytotoxicity in KKLEB CF airway cells, primary screen, cytotoxicity control for CF NF-kB inhibitor project, cell-based, uHTS, fluorescence assay plates. AID 602141, 2011. KKLEB CF airway cells viability, ATPlite luminescence, overnight; hits give low values; cells stimulated with P. aeruginosa culture filtrate. activity change (cytotoxicity), % at 5 µM. actives 0.36% (n = 360,000);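 active = corrected activity change at or below -50% at 5 µM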
Peg3 promoter: Peg3 promoter-driven luciferase inhibitors, primary screen, cell-based, HeLa, luciferase luminescence; inhibition, % at 20 µM; HeLa PEG-Prom luciferase reporter, overnight; actives 1.7% (n = 360,000);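 active = inhibition of at least 50% at 20 µM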
HIF-2a block: HIF-2a reporter inhibitors, primary screen, luminescence, 786-0 RCC cells; actives 0.72% (n = 360,000); AID 624352, 2012; inhibition, % at 18.8 µM; 786-0 RCC cells HIF-2a reporter, luciferase luminescence, overnight;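 active = inhibition of the luminescence signal of 40% or more relative to plate controls, in a single-dose primary screen at 18.75 µM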
CF NFkB inh: inhibitors of PAF-induced NF-kB signaling, primary screen, cell-based, GFP fluorescence, uHTS; actives 0.86% (n = 360,000); inhibition, % at 5 µM; KKLEB NF-kB-GFP reporter, GFP fluorescence overnight;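 active = at least 50% inhibition at 5 µM, scaled per plate between neutral and stimulator controls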;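 note: PAF is a Pseudomonas aeruginosa culture filtrate used as stimulus; plate controls were PAF-stimulated DMSO wells for no effect and unstimulated DMSO wells for full effect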
EBV LMP1 NFkB: EBV LMP1-driven NF-kappaB luciferase reporter inhibitors, primary screen, cell-based, luminescence, single point; LMP1-induced NF-kappaB luciferase reporter cells; inhibition, % at 12.5 µM; actives 0.69% (n = 350,000); in the data active = inhibition above about 41%;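 note: 0% = neutral control wells and 100% = reference inhibitor control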
TRPM1 prom inh: inhibitors of MITF-dependent TRPM1 promoter reporter, primary screen, cell-based, SK-MEL-5, single point, luciferase. SK-MEL-5 TRPM1 promoter luciferase, 24 h. inhibition, % at 12.5 µM. actives 0.83% (n = 330,000);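 active = mean inhibition across replicates of 60% or more, whatever share of single replicates reaches that level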
* hit, by the source's call; ? = inconclusive; . = no result shown. Only some compounds are listed: those with a hit (about 3% of all), similar ones and a draw of the others.

SMILES	KKLEB cytotox	Peg3 promoter	HIF-2a block	CF NFkB inh	EBV LMP1 NFkB	TRPM1 prom inh
Cc1nn(-c2ccc(F)cc2)c2sc(C(=O)OCC(=O)N3CCC(C)CC3)cc12	-3	22	13	-23	11	-3
N#CC(C#N)=C(Nc1ccc(F)cc1)SCc1cccc(Br)c1	-42	21	-33	51*	?	63*
CN(C)CCCN(C(=O)c1ccc(S(=O)(=O)N2CCc3ccccc3C2)cc1)c1nc2c(F)cccc2s1	-12	-21	10	14	2	13
CC1(c2nnnn2-c2ccc3c(c2)OCCO3)CCC(=O)N1C1CCN(Cc2ccccc2)CC1 (stereo not drawn)	.	.	18	.	.	.
CC[N+]1(C)CCC(O)(c2ccc(OC)cc2)C(C(=O)c2ccc(OC)cc2)C1 (stereo not drawn)	-20	103*	14	50*	-3	-3
CCC(CO)Oc1cc(NCc2ccc(Cl)cc2)c2ncn(C(C)C)c2c1 (stereo not drawn)	-6	15	3	15	0	11
CSc1nc2ccc(S(=O)(=O)N(C)C)cc2s1	7	-18	-5	-22	-22	-3
CC1(C)CC(NS(=O)(=O)c2ccc(S(N)(=O)=O)cc2)CC(C)(C)N1	-2	15	15	-15	-14	-2
Cc1nc2c(nc1C)C(=O)c1ccccc1C2=O	-13	8	-5	61*	3	105*
O=C(C1CCN(c2ncnc3c2nc2n3CCCCC2)CC1)N1CCN(c2ccccc2F)CC1	-5	20	30	-24	4	0
Cc1ccccc1COc1cccc(/C=N/NC(=O)c2nnn(-c3nonc3N)c2C)c1	-13	74*	-9	32	-8	9
COc1ccc(S(=O)(=O)Nc2cc(C(C)C)c(O)cc2C)cc1	1	4	4	4	1	-10
Cc1ccc(/C=N/NC(=O)c2cccc(S(=O)(=O)N3CCOCC3)c2)o1	-2	110*	5	6	-3	-4
O=C(Nc1nc2ccccc2n1CCN1CCOCC1)c1cn(-c2ccccc2)nc1-c1ccccc1	-19	84*	12	3	26	36
Cc1cc(C)nc(S/C=C/C(=O)c2ccccc2F)n1	8	97*	15	76*	-43	87*
Cc1ccc(/C=N/NC(=O)CSc2nc3ccccc3c(=O)n2-c2ccccc2C)s1	7	51*	11	-32	6	7
COc1cc2cc(C(=O)N3CCN(c4ccccc4OC)CC3)[nH]c2cc1OC	2	18	16	-2	53*	7
O=C1[C@H](Cc2ccccc2)NCCCC[C@@H](c2ccco2)N1Cc1ccccc1	-13	6	7	21	-8	-2
CCCCC(CC)CN=C(N)NC(N)=NCCCCCCN=C(N)NC(N)=NCC(CC)CCCC (stereo not drawn)	-17	103*	98*	52*	12	110*
O=C(Oc1c(CN2CCOCC2)cc(Cl)c2cccnc12)c1cccs1	4	26	13	-2	4	69*
CCOC(=O)[C@]12CCC=C1N(Cc1ccc3c(c1)OCO3)C(=O)[C@H](CC(=O)N1CCC(c3ccccc3)CC1)C2	.	.	9	.	.	.
Cc1cc(C(=O)Nc2ccccc2N2CCOCC2)ccc1[N+](=O)[O-]	16	13	16	-4	7	1
O=C(CCCN1C(=O)/C(=C\c2ccccc2)SC1=S)Nc1ccc(O)cc1	-10	83*	61*	10	9	16
CC(=O)O[C@H]1CC[C@@]2(C)C(=CC[C@H]3[C@@H]4CC[C@H](C(C)=O)[C@@]4(C)CC[C@@H]32)C1	6	18	-3	16	54*	-9
CC1=C(C(=O)N2CCCCCC2)CC(CC(=O)NCCN2CCOCC2)C(=O)N1CCC1=CCCCC1 (stereo not drawn)	.	.	2	.	.	.
SMILES	KKLEB cytotox	Peg3 promoter	HIF-2a block	CF NFkB inh	EBV LMP1 NFkB	TRPM1 prom inh
CC(C)OC(=O)N(C)C[C@H]1OCc2cnnn2CCCC(=O)N([C@H](C)CO)C[C@H]1C	-17	-9	-4	13	-6	.
CC(=O)Oc1ccccc1N(C(C)=O)S(=O)(=O)c1ccc2ccccc2c1	20	-17	-16	2	2	3
O=C(CSc1ncnc2c1sc1ccccc12)Nc1ccc(Br)cc1	-57*	-7	10	43	-6	8
CC(=O)NC(C)(c1ccccc1)c1nc(-c2cccc(C(F)(F)F)c2)cs1 (stereo not drawn)	-8	12	16	23	.	.
NC(CCc1ccccc1)c1csc(NC(=O)NCC2CCCCC2)n1 (stereo not drawn)	-11	98*	-55	8	.	.
CC(C)NC(=O)C1(C)CN(S(C)(=O)=O)CC(=O)N1CCc1ccc(O)cc1 (stereo not drawn)	.	.	14	.	.	.
COc1ccc(NC(=O)C[C@H]2C(=O)N(CCc3ccccc3)C[C@@H]2Cc2ccccc2)cc1	-18	21	-16	7	-1	.
NC(=O)c1c(NC(=O)c2ccc([N+](=O)[O-])o2)sc2c1CCCC2	-64*	99*	7	107*	-15	62*
Cc1ccc(NC2=C/C(=N/S(=O)(=O)c3cccs3)c3ccccc3C2=O)cc1C	-14	-64	-40	47	-65	-22
CCCc1cc(=O)oc2cc(C)cc(OCC(=O)Nc3cccnc3)c12	-3	87*	12	-18	0	3
C/C=C(/CCC1NCCc2c1[nH]c1ccccc21)[Si](C)(C)C (stereo not drawn)	4	-16	-7	3	2	3
CCc1nc2ccc(C(=O)NCCCN3CCCC3=O)cn2c1N(C)C(=O)c1cccc(OC)c1	-7	6	6	5	.	.
Cc1cc(C)nc(NC(=O)/C=C/c2ccccc2Cl)n1	-4	-98	-137	5	4	-13
CC[C@]12C(=O)N(C)C[C@H]([C@@H]3C(=O)N(C)C(=O)[C@@H]31)N2C(=O)c1ccc(Br)cc1	7	2	21	-6	1	-2
Cc1cc(NC(=O)c2cccc(Br)c2)n[nH]1	0	70*	-230	5	-19	-53
Cc1ccc(S(=O)(=O)N2C[C@H]3n4c(=O)ccc(=O)n4C[C@H](OC(=O)NCc4ccccc4)[C@@]3(O)C2)cc1	-1	-11	26	45	3	.
S=C(NN=C1C2CC3CC(C2)CC1C3)Nc1ccccc1	-1	-53	37	5	65*	-16
C=CCn1c(C)cc(C(=O)CSc2nnc3c(Cl)cc(Cl)cn23)c1C	-70*	-6	-14	-6	-4	11
COc1ccc(-c2nc(-c3cccs3)no2)cc1	-18	11	28	-2	48*	22
